Results reported in PubChem BioAssay (NCATS).
Results filed as inconclusive are left out. Where a call stands in place of a potency, no number is given. Calls of active or inactive are those of the source. Calls follow the shape of the dose curve; as a rule, active = well fitted curve in the direction sought with a large enough effect; inconclusive = small, poorly fitted or top-dose-only effect, or another doubt; inactive = no such curve, though single readings can be large; an effect the other way counts as inactive or inconclusive.

Key:
[1] = qHTS to identify inhibitors of the type 1 interferon - major histocompatibility complex class I in skeletal muscle: primary screen against the NCATS Pharmaceutical Collection (AID 1347407);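 also: luminescence of HiBiT knocked into endogenous HLA-B as interferon-induced MHC class I level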
Procedure, shortened: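 Immortalized human myoblasts (C25cl48) with HiBiT knocked into endogenous HLA-B*08:01 were stimulated with 4.0 ng/ml IFN-beta and treated with compounds ([…] top 46 uM) for 24 hrs at 37 C. HiBiT lytic luminescence read.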

[2] = Primary qHTS for inhibitors of La Crosse Virus (LACV) - induced cell death in SH-SY5Y cells (AID 1508616);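 also: top concentration of the series differs between compounds; higher means more rescue of cells from virus-induced death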
Procedure, shortened: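 Rescue of virus-induced death was read as ATPLite luminescence after 6 days at 37C, scaled between DMSO wells with LACV and without virus. Cells were SH-SY5Y, 6000/well, infected at 0.01 MOI after compound addition.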

[3] = molecular target: Protein phosphatase 1D (Homo sapiens) (UniProt O15297); assay: RapidFire Mass Spectrometry qHTS Assay for Modulators of WT P53-Induced Phosphatase 1 (WIP1) (AID 1347424);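 also: amount of dephosphorylated VEPPL-S-QETFS peptide product formed by WIP1; series mostly up to about 63 µM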
Procedure, shortened: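 RapidFire mass spectrometry measured dephosphorylated peptide after 5 min room-temperature reaction of 2 uM VEPPL-pS-QETFS with 10 nM WIP1 (50 mM Tris-HCl pH 7.5, 30 mM MgCl2, 0.1 mM EGTA, BSA), following 1 hr compound preincubation; 1 uM isotope-labelled product standard.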

[4] = molecular target: Protein phosphatase 1D (Homo sapiens) (UniProt O15297); assay: Rhodamine-PBP qHTS Assay for Modulators of WT P53-Induced Phosphatase 1 (WIP1) (AID 1347425)
Procedure, shortened: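 5 nM WIP1 + 10 uM Rh-PBP, 50 mM Tris pH 7.5, 30 mM MgCl2, 1 mM TCEP, 0.1 mM EGTA, BSA; cpds pinned, 1 hr RT; + 10 uM phosphopeptide; fluorescence 1-min reads x 11 min; delta = f1 - f0.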

[5] = qHTS to identify inhibitors of the type 1 interferon - major histocompatibility complex class I in skeletal muscle: primary screen against the NCATS Mechanism Interrogation Plate v5.0 (MIPE) Libary (AID 1347411); also: nearly all actives have a fitted effect of over 65% in size; also: potency is read from the fitted curve at half-maximal effect
Procedure, shortened: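 Luminescence from CRISPR HiBit-tagged endogenous HLA-B in human myoblasts reported MHC class I level after 24 h of IFN-beta (4 ng/ml) plus compound. Compounds ran as 11-point 1:3 series, top 46 uM final.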

[6] = qHTS for inhibitors of adenylyl cyclases using a fission yeast platform: a pilot screen against the NCATS LOPAC library (AID 1347410)
Procedure, shortened: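 S. pombe CHP2027 (AC9-GNAS-PDE4D2) carrying PKA-repressed fbp1-GFP, incubated 18 h at 30C in EMM with LOPAC compounds at up to 57 uM. GFP gain-of-signal read by laser scanning cytometry; DMSO negative control.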

[7] = qHTS to identify inhibitors of the type 1 interferon - major histocompatibility complex class I in skeletal muscle: primary screen against the NCATS LOPAC collection (AID 1347405);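 also: lytic HiBiT luminescence reporting HLA-B protein level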; also: potency is read from the fitted curve at half-maximal effect
Procedure, shortened: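 After 24 h at 37 C with compounds (7-point, 1:4.3 dilutions, 46 uM top final) plus 4 ng/ml IFN-beta, luminescence from lytic HiBiT detection was measured. HLA-B*08:01 in C25cl48 myoblasts carried an endogenous C-terminal HiBiT tag; medium lacked dexamethasone.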

[8] = Validation qHTS assay for inhibitors of Activation Induced Cytidine Deaminase (AID): UDG Counterscreen signal (AID 1347427)
Procedure, shortened: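 Fluorescence at 560 nm excitation, 665 nm emission reports UDG signal after 250 mM NaOH (2x) addition and 30 min. Enzymes (AID 1 uM, UDG 2 U/mL, at 4/3x) preincubated 10 min with compound, then 4 h with 4x 250 nM DJC20/DJC23 substrate at room temperature.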

[9] = molecular target: Single-stranded DNA cytosine deaminase (Homo sapiens) (UniProt Q9GZX7); assay: Validation qHTS assay for inhibitors of Activation Induced Cytidine Deaminase (AID): AID signal (AID 1347429); also: potency is read from the fitted curve at half-maximal effect
Procedure, shortened: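 Compounds (final up to 114 uM) preincubated with AID plus UDG; 250 nM DJC20/DJC23 substrate mix (4x stock) added, 4 hr at room temperature, then NaOH, 30 min. Read 1 fluorescence at 540 nm excitation, 590 nm emission.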

Sequence of Single-stranded DNA cytosine deaminase (Homo sapiens) (Q9GZX7 whole entry, looked up): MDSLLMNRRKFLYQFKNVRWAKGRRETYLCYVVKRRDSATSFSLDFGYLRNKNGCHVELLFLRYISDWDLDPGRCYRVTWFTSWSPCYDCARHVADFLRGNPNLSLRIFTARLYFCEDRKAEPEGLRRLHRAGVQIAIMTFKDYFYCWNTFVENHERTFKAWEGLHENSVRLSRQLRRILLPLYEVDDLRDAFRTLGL
Sequence of Protein phosphatase 1D (Homo sapiens) (O15297 whole entry, looked up): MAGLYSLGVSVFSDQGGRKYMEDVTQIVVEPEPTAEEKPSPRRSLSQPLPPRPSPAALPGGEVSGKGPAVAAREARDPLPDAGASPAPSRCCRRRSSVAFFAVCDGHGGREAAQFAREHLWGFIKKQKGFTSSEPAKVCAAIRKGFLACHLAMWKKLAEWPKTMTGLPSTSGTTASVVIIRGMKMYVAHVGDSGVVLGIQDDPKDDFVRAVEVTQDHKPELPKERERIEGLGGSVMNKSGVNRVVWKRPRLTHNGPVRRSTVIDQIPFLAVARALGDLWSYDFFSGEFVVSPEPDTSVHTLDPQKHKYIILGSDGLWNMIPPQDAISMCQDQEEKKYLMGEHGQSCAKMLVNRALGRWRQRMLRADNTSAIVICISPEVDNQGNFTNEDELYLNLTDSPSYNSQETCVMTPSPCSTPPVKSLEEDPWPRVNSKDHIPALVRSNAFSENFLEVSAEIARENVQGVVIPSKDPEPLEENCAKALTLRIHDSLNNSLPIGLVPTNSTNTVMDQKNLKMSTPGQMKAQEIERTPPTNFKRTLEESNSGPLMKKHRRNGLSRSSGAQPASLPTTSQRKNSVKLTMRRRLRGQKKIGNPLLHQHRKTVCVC

With `Cc1c(C)c2c(c(C)c1O)CCC(C)(COc1ccc(CC3SC(=O)NC3=O)cc1)O2` (centres undefined) the outcome [1] was “inactive” and the outcome [2] was “inactive”.
For `CNC(=O)c1ccccc1Sc1ccc2c(/C=C/c3ccccn3)n[nH]c2c1`, the outcome [1] was “inactive”, the Potency [3] was “inactive” and the outcome [4] was “inactive”.
In the case of `Cc1cc(Nc2nc(N[C@@H](C)c3ncc(F)cn3)ncc2Cl)n[nH]1`, the Potency [5] is reported as 1.04 µM (active).
For `CC(C)OC(=O)C1=CN(C(=O)c2ccc(F)c(F)c2)CC(C)(C)c2c1[nH]c1ccccc21`, the Potency [5] was “inactive”.
With `Nc1nc2c(ncn2COCCO)c(=O)[nH]1` the outcome [6] was “inactive”, the Potency [3] was “inactive” and the outcome [4] was “inactive”. The outcome [2] was “inactive”.
In the case of `Cc1ccc(-n2nc(C(C)(C)C)cc2NC(=O)Nc2ccc(OCCN3CCOCC3)c3ccccc23)cc1`, the outcome [1] is reported as “inactive”, the Potency [5] is reported as “inactive” and the outcome [4] is reported as “inactive”. For the same compound, the outcome [2] was “inactive”.
With `CCOC(=O)C1=C[C@]2(CC)CCCN3CCc4c(n1c1ccccc41)[C@@H]32` the Potency [7] was “inactive”, the outcome [1] was “inactive” and the outcome [6] was “inactive”. For the same compound, the Potency [3] was “inactive”, the outcome [4] was “inactive” and the outcome [8] was “inactive”. For the same compound, the Potency [9] was “inactive” and the outcome [2] was “inactive”.
With `CCc1cncnc1N1CCN(Cc2nc3ccc(C(F)(F)F)cc3[nH]2)CC1` the Potency [7] was “inactive”, the outcome [6] was “inactive” and the Potency [5] was “inactive”.
With `Cc1oncc1C(=O)Nc1ccc(C(F)(F)F)cc1` the outcome [6] was “inactive”, the Potency [5] was 18.6 µM (active) and the Potency [3] was “inactive”. The outcome [4] was “inactive”, the outcome [8] was “inactive” and the Potency [9] was “inactive”. For the same compound, the outcome [2] was “inactive”.
For `CC(=O)Oc1ccccc1C(=O)O`, the Potency [7] was “inactive”, the outcome [1] was “inactive” and the outcome [6] was “inactive”. For the same compound, the Potency [3] was “inactive”, the outcome [4] was “inactive” and the outcome [8] was “inactive”. The Potency [9] was “inactive” and the outcome [2] was “inactive”.
For `CC(C)C[C@H](NC(=O)[C@@H](O)[C@H](N)Cc1ccccc1)C(=O)O`, the Potency [7] was “inactive”, the outcome [6] was “inactive” and the outcome [8] was “inactive”. For the same compound, the Potency [9] was “inactive” and the outcome [2] was “inactive”.
With `CCCc1nc2c(C)cc(-c3nc4ccccc4n3C)cc2n1Cc1ccc(-c2ccccc2C(=O)O)cc1` the outcome [1] was “inactive”, the Potency [5] was “inactive” and the outcome [2] was “inactive”.
In the case of `CC(C)(Sc1ccc(CCN(CCCCC2CCCCC2)C(=O)NC2CCCCC2)cc1)C(=O)O`, the Potency [7] is reported as “inactive”, the outcome [6] is reported as “inactive” and the outcome [8] is reported as “inactive”. For the same compound, the Potency [9] was 79.4 µM (active) and the outcome [2] was “inactive”.
With `CCC(C)(C)C(=O)O[C@H]1C[C@@H](C)C=C2C=C[C@H](C)[C@H](CC[C@@H]3C[C@@H](O)CC(=O)O3)[C@H]21` the outcome [1] was “inactive”, the Potency [5] was “inactive” and the Potency [3] was “inactive”. For the same compound, the outcome [4] was “inactive”.
In the case of `NC[C@H](O)c1ccc(O)c(O)c1`, the Potency [7] is reported as “inactive”, the outcome [1] is reported as “inactive” and the outcome [6] is reported as “inactive”. The outcome [4] was “inactive”, the outcome [8] was “inactive” and the Potency [9] was “inactive”. For the same compound, the outcome [2] was “inactive”.
For `CS(=O)(=O)c1cccc(CNc2nc(Nc3ccc4c(c3)CCC(=O)N4)ncc2C(F)(F)F)c1`, the Potency [7] was 5.62 µM (active), the outcome [6] was “inactive” and the Potency [5] was 10.4 µM (active).
With `OC(CN1CCC(Cc2ccc(F)cc2)CC1)c1ccc(Cl)cc1` (centres undefined) the outcome [1] was “inactive”, the outcome [6] was “inactive” and the Potency [3] was “inactive”. For the same compound, the outcome [4] was “inactive”, the outcome [8] was “inactive” and the Potency [9] was “inactive”. The outcome [2] was “inactive”.
For `CN(C)c1ccc(Nc2nc(N)n(C(=O)c3c(F)cccc3F)n2)cc1`, the Potency [5] was 16.5 µM (active).
For `CN1CCN(CCCN2c3ccccc3Sc3ccc(C(F)(F)F)cc32)CC1`, the Potency [7] was “inactive”, the outcome [6] was “inactive” and the Potency [5] was “inactive”. For the same compound, the Potency [3] was “inactive”, the outcome [4] was “inactive” and the outcome [8] was “inactive”. The Potency [9] was “inactive” and the outcome [2] was “inactive”.
